Assay results as given in PubChem BioAssay (NCATS).
Inconclusive results are not listed. Calls of active or inactive are those of the source. Calls follow the shape of the full dose curve.

Assay: Cell Viability - HepG2 (AID 433);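 also: cells exposed to compound for 40 hours; potency for ATP loss meaning cytotoxicity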
Details: qHTS
In short: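 HepG2 hepatocellular carcinoma cells (1500/well) were treated with compounds for 40 h at 37 °C in complete medium; intracellular ATP was read by CellTiter-Glo luminescence. Data were normalized to DMSO and 100 uM tamoxifen, and AC50 came from Hill fits.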
Potency is read from the fitted curve at half-maximal effect.

Row | Structure (SMILES) | Potency
1 | Brc1ccccc1 | > 92 µM (inactive)
2 | CCOP(=S)(OCC)SCSC(C)(C)C | > 92 µM (inactive)
3 | C=C(C)C#N | > 92 µM (inactive)
4 | CCSC(=O)Cl | > 92 µM (inactive)
5 | Cc1cccc([N+](=O)[O-])c1 | > 92 µM (inactive)
6 | Nc1c(Cl)c(Cl)nc(C(=O)O)c1Cl | > 92 µM (inactive)
7 | CC(C)(C)OOC(C)(C)C | > 92 µM (inactive)
8 | C=C(C)C(=O)OCC1CO1 (configuration not stated) | > 92 µM (inactive)
9 | Cc1ccc([N+](=O)[O-])cc1C | > 92 µM (inactive)
10 | O=[N+]([O-])c1ccc(Cl)c(Cl)c1 | > 92 µM (inactive)
11 | C=CC(=C)C | > 92 µM (inactive)
12 | Cc1ccc2ccccc2c1 | > 92 µM (inactive)
13 | Nc1ccccc1Cl | > 92 µM (inactive)
14 | Clc1ccc2ccccc2c1 | > 92 µM (inactive)
15 | [O-][Br+2]([O-])O | > 92 µM (inactive)
16 | Clc1nc(Cl)nc(Nc2ccccc2Cl)n1 | > 92 µM (inactive)
17 | OCC1CO1 (configuration not stated) | > 92 µM (inactive)
18 | C=CCOC(=O)c1ccccc1N | > 92 µM (inactive)
19 | C=CC(N)=O | > 92 µM (inactive)
20 | CC(C)(c1ccccc1)c1ccc(O)cc1 | > 92 µM (inactive)
21 | CCN(CC)c1ccccc1 | > 92 µM (inactive)
22 | S=C=Nc1cccc2ccccc12 | > 92 µM (inactive)
23 | N#CCCCl | > 92 µM (inactive)
24 | O=NN(CCO)CCO | > 92 µM (inactive)
25 | Cc1ccccc1N | > 92 µM (inactive)
26 | C=CCOC(C)=O | > 92 µM (inactive)
27 | CCCC(=O)Cl | > 92 µM (inactive)
